40 compounds from PubChem BioAssay (Tox21) can be followed below.

Inconclusive results are not listed. Entries that show only a call come without a potency. Activity calls are given as the source filed them. Calls follow the shape of the dose curve; as a rule, active = well fitted cell-killing curve with a large enough effect in the repeat runs; inconclusive = weak or mixed curves, or effect the other way; inactive = no such curve, though single readings can be large or run the other way.

A short description of this test: qHTS assay to identify small molecule antagonists of the peroxisome proliferator-activated receptor gamma (PPARg) signaling pathway - cell viability counter screen (AID 743194). Also: nearly all actives have a fitted effect of over 55% in size. To be noted: PPARg-bla HEK293H viability, CellTiter-Glo luminescence, 17 h, co-treated with 50 nM rosiglitazone; series mostly up to 62.6 µM; activity change, negative = cytotoxicity: at the top concentration. The text has this:
U.S. Tox21 Program National Center for Advancing Translational Sciences [NCATS] NIH Chemical Genomics Center [NCGC] U.S. Environmental Protection Agency [EPA] National Institutes of Environmental Health Sciences [NIEHS] National Toxicology Program [NTP] U.S. Food and Drug Administration [FDA] Tox21 Assay Overview: The peroxisome proliferator-activated receptors (PPARs) are lipid-activated transcription factors of the nuclear receptor superfamily with three distinct subtypes namely PPAR alpha, PPAR delta (also called PPAR beta) and PPAR gamma (PPARg). All these subtypes heterodimerize with Retinoid X receptor (RXR) and these heterodimers regulate transcription of various genes. PPAR-gamma receptor (glitazone receptor) is involved in the regulation of glucose and lipid metabolism. To identify the compounds that activate PPAR-gamma signaling, GeneBLAzer PPAR gamma UAS-bla HEK293H cell line (Invitrogen, Carlsbad, CA, USA) containing a beta-lactamase reporter gene under the control of an Upstream Activator Sequence (UAS) was used to screen the Tox21 compound library. The cytotoxicity of the Tox21 compound library against the PPARg-bla cell line was tested in parallel by measuring the cell viability using CellTiter-Glo assay in the same wells.
Tox21 Assay Protocol Summary: PPARg-bla cells were dispensed at 3000 cells/5uL/well in 1536-well black wall/clear bottom plates using a Multidrop Combi (Thermo Fisher Scientific, Waltham, MA) dispenser. After the assay plates were incubated at 37 C and 5% CO2 for 5 h, 23 nL of compounds dissolved in DMSO, positive controls or DMSO only was transferred to the assay plate by a Pintool station (Kalypsys, San Diego, CA), followed by addition of 1ul Rosiglitazone (50 nM, final concentration in the wells). The assay plates were incubated at 37 C for 17 h, and then 1 uL of LiveBLAzerTM B/G FRET substrate was added using a Bioraptr Flying Reagent Dispenser (FRD) workstation (Beckman Coulter, Indianapolis, IN, USA). The assay plates were incubated at room temperature for 1 h and fluorescence intensity was measured by an Envision plate reader (PerkinElmer, Shelton, CT). For cell viability readout that measures cytotoxicity, 4 ul/well of CellTiter-Glo reagent was added into the assay plates using a Flying Reagent Dispenser. After 30 min incubation at room temperature, the luminescence intensity in the plates was measured using a ViewLux plate reader (PerkinElmer).
For orientation: Quantitative high-throughput screening tests each substance at several concentrations.
As for `CN(C)c1cccc(O)c1`, the “activity change, negative = cytotoxicity” value is 0.716% (inactive).

As for `Cn1c([N+](=O)[O-])cnc1COC(N)=O`, the Potency entry was “inactive”.

Regarding `OCC1CCCO1` (stereo not given), the Potency entry is “inactive”.

Turning to `CC1(C)O[C@@H]2C[C@H]3[C@@H]4C[C@H](F)C5=CC(=O)CC[C@]5(C)[C@H]4[C@@H](O)C[C@]3(C)[C@]2(C(=O)CO)O1`, the Potency result is “inactive”.

For the compound `NCCc1ccc(O)c(O)c1`, the Potency entry was “inactive”.

On to `OCCOCCOCCOCCO`, for which the “activity change, negative = cytotoxicity” value was -9% (inactive).

Regarding `CC1Cc2ccccc2N1NC(=O)c1ccc(Cl)c(S(N)(=O)=O)c1` (stereo not given), the Potency result is “inactive”.

As for `CC(C)(C)C(=O)C1C(=O)c2ccccc2C1=O`, the Potency entry was “inactive”.

For `NC(=O)NNc1ccccc1`, the Potency entry is “inactive”.

On to `CC(=O)[C@@]1(O)CC[C@H]2[C@@H]3CCC4=CC(=O)CC[C@]4(C)[C@H]3CC[C@@]21C`, for which the “activity change, negative = cytotoxicity” value is -3.65% (inactive).

For the compound `NS(=O)(=O)c1cc2c(cc1Cl)NC=NS2(=O)=O`, the Potency entry is “inactive”.

In the case of `CCCCCC/C=C/CCCCCCCC(=O)O`, the Potency result was “inactive”.

Consider `O=S(=O)(O)CCS`, for which the “activity change, negative = cytotoxicity” value was 11.4% (inactive).

For `CC[Si](OC(C)=O)(OC(C)=O)OC(C)=O`, the “activity change, negative = cytotoxicity” value is 7.58% (inactive).

For `CCCCOCCOCCOC(=O)CCCCC(=O)OCCOCCOCCCC`, the Potency result is “inactive”.

As for `CC(C)Cc1ccccc1`, the Potency result was “inactive”.

As to `Cc1cc(NS(=O)(=O)c2ccc(N)cc2)no1`, the Potency entry was “inactive”.

For the compound `CC(C)(CO)COC(=O)C(C)(C)CO`, the Potency result is “inactive”.

Consider `O=C1CCCCC1`, for which the Potency result was “inactive”.

With `CC(=O)CCc1ccccc1`, the Potency result was “inactive”.

Turning to `C=C(C)C(=O)OCCCCCCCCCCCC`, the Potency result is “inactive”.

In the case of `O=[N+]([O-])c1cccc(Cl)c1`, the Potency entry is “inactive”.

With `Cc1ccc(C(=O)O)o1`, the Potency entry is “inactive”.

Regarding `C=C(C#N)C(=O)OCC`, the Potency result was “inactive”.

With `NCCNCCNCCNCCN`, the Potency entry was “inactive”.

`CS(=O)(=O)Nc1ccc([N+](=O)[O-])cc1Oc1ccccc1`: the Potency result was “inactive”.

In the case of `CC(C)n1c(/C=C/[C@@H](O)C[C@@H](O)CC(=O)O)c(-c2ccc(F)cc2)c2ccccc21`, the Potency result is “inactive”.

Take `Oc1ccc(OCc2ccccc2)cc1`: the Potency entry is “inactive”.

For `CCOC(=O)/C=C\C(=O)OCC`, the Potency result is “inactive”.

Take `Oc1ccc2ccccc2c1`: the Potency result is “inactive”.

Take `Clc1cc(Cl)c(Cl)cc1Cl`: the “activity change, negative = cytotoxicity” value was 8.13% (inactive).

As for `c1ccc2ccccc2c1`, the Potency result was “inactive”.

Regarding `CC1=C(CC(=O)O)c2cc(F)ccc2/C1=C\c1ccc(S(C)=O)cc1` (stereo not given), the “activity change, negative = cytotoxicity” value was -0.626% (inactive).

With `CCC(=O)O`, the Potency result is “inactive”.

Regarding `NCc1cccc(CN)c1`, the “activity change, negative = cytotoxicity” value is 10.7% [at 81.1 µM] (inactive).

`CCOC(=O)[C@H](CCc1ccccc1)N[C@@H](C)C(=O)N1Cc2ccccc2C[C@H]1C(=O)O`: the Potency entry was “inactive”.

In the case of `CCCCCCCCCCC=CC1CC(=O)OC1=O` (stereo not given), the “activity change, negative = cytotoxicity” value is -6.78% (inactive).

`Cc1cc(O)c2c(c1)C(=O)c1cc(O)cc(O)c1C2=O`: the “activity change, negative = cytotoxicity” value is -21.6% (inactive).

As to `O=C1O[C@H](CO)[C@@H](O)[C@H](O)[C@H]1O`, the Potency entry was “inactive”.

`C=C(C)C(=O)OCCCCCC`: the Potency result is “inactive”.
